Experimental data as given in the supplement of paper PMC10849652.
Of roughly 8,800 targets only a part is listed; those with a hit were picked by preference. About 0.5% of all pairs of compound and target were hits. A number with no mark means an inactive call.

Columns and labels:
Test in all cases: log2 fold change, soluble protein after heating vs DMSO (PISA); higher = thermal stabilisation; K562 lysate, 10 uM; active = over 0.2 and 3.5 SD of the protein, either way, in both replicates (recomputed)
ibrutinib = compound: C=CC(=O)N1CCC[C@@H](n2nc(-c3ccc(Oc4ccccc4)cc3)c3c(N)ncnc32)C1 [ibrutinib]
Procedure, shortened: (§1)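 A 30 min treatment with 10 μM compound was applied to crude K562 extract at 1 mg/mL protein in PBS pH 7.4 with 1 mM MgCl2. Heating for 3 min spanned 48°C-58°C, after which aliquots were pooled, adjusted to 0.5% NP-40 at 4°C and spun at 21,000xg for 90 min. TMTpro 16plex LC-MS/MS of the supernatant, with channel sums equalised, gave values recorded as log-two fold change in thermal stability against solvent controls, from duplicates.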

[1] = compound: CC(=O)c1cnc2ccc(-c3cc(Cl)c(O)c(Cl)c3)nc2c1N[C@H]1CC[C@H](CN(C)C)CC1
Procedure, shortened: as §1

ralimetinib = compound: CC(C)(C)Cn1c(N)nc2ccc(-c3[nH]c(C(C)(C)C)nc3-c3ccc(F)cc3)nc21 [ralimetinib]
Procedure, shortened: as §1

[2] = compound: CC(C)(O)CC(=O)NCCn1ccc2ncnc(Nc3ccc(Oc4cccc(C(F)(F)F)c4)c(Cl)c3)c21
Procedure, shortened: as §1

[3] = compound: CC(C)C1=C2N=C(C=C(N2N=C1)NCC3=CC=CC=C3)NCCCCCCN
Procedure, shortened: as §1

[4] = compound: CC1=C(C(CC(=O)N1)C2=CC=C(C=C2)C(F)(F)F)C(=O)NC3=C(C=C4C(=C3)C=NN4)F
Procedure, shortened: as §1

[5] = compound: CC1=C(C2=C(C=C1)C(=O)C3=CC=CC=C3N2CCCN)C
Procedure, shortened: as §1

[6] = compound: CC1=C(C=C(C=C1)NC(=O)C2=CC(=CC=C2)C(C)(C)C#N)NC3=CC4=C(C=C3)N=CN(C4=O)C
Procedure, shortened: as §1

[7] = compound: CC1=C(C=C(C=C1)NC(=O)C2=CC(=CC=C2)N(C)C)NC(=O)C3=CC=C(C=C3)O
Procedure, shortened: as §1

[8] = compound: CC1=CC=C(C=C1)SC2=C3C=C(SC3=CN=C2)C(=O)N
Procedure, shortened: as §1

vemurafenib = compound: CCCS(=O)(=O)Nc1ccc(F)c(C(=O)c2c[nH]c3ncc(-c4ccc(Cl)cc4)cc23)c1F [vemurafenib]
Procedure, shortened: as §1

[9] = compound: CCCS(=O)(=O)Nc1ccc(F)c(C(=O)c2c[nH]c3ncc(Cl)cc23)c1F
Procedure, shortened: as §1

barasertib = compound: CCN(CCCOc1ccc2c(Nc3cc(CC(=O)Nc4cccc(F)c4)[nH]n3)ncnc2c1)CCOP(=O)(O)O [barasertib]
Procedure, shortened: as §1

[10] = compound: CC[C@@H]1C(=O)N(C)c2cnc(Nc3ccc(C(=O)NC4CCN(C)CC4)cc3OC)nc2N1C1CCCC1
Procedure, shortened: as §1

volasertib = compound: CC[C@@H]1C(=O)N(C)c2cnc(Nc3ccc(C(=O)N[C@H]4CC[C@H](N5CCN(CC6CC6)CC5)CC4)cc3OC)nc2N1C(C)C [volasertib]
Procedure, shortened: as §1

[11] = compound: CCn1c(C(=O)N(C2CC2)C2CC2)cc2c3c(ncn3C)c(Nc3cc(C)n(C)n3)nc21
Procedure, shortened: as §1

[12] = compound: CCn1cc(-c2ccnc3[nH]c(-c4cccc(CN(C)C)c4)cc23)c(-c2ccc(NC(=O)N(C)C)cc2)n1
Procedure, shortened: as §1

[13] = compound: CN1CCC(CNc2ccc3ncc(-c4cccc(OC(F)(F)F)c4)n3n2)CC1
Procedure, shortened: as §1

saracatinib = compound: CN1CCN(CCOc2cc(OC3CCOCC3)c3c(Nc4c(Cl)ccc5c4OCO5)ncnc3c2)CC1 [saracatinib]
Procedure, shortened: as §1

sotrastaurin = compound: CN1CCN(c2nc(C3=C(c4c[nH]c5ccccc45)C(=O)NC3=O)c3ccccc3n2)CC1 [sotrastaurin]
Procedure, shortened: as §1

UniProt Q8WZA2, sequence (Q8WZA2 whole entry, looked up): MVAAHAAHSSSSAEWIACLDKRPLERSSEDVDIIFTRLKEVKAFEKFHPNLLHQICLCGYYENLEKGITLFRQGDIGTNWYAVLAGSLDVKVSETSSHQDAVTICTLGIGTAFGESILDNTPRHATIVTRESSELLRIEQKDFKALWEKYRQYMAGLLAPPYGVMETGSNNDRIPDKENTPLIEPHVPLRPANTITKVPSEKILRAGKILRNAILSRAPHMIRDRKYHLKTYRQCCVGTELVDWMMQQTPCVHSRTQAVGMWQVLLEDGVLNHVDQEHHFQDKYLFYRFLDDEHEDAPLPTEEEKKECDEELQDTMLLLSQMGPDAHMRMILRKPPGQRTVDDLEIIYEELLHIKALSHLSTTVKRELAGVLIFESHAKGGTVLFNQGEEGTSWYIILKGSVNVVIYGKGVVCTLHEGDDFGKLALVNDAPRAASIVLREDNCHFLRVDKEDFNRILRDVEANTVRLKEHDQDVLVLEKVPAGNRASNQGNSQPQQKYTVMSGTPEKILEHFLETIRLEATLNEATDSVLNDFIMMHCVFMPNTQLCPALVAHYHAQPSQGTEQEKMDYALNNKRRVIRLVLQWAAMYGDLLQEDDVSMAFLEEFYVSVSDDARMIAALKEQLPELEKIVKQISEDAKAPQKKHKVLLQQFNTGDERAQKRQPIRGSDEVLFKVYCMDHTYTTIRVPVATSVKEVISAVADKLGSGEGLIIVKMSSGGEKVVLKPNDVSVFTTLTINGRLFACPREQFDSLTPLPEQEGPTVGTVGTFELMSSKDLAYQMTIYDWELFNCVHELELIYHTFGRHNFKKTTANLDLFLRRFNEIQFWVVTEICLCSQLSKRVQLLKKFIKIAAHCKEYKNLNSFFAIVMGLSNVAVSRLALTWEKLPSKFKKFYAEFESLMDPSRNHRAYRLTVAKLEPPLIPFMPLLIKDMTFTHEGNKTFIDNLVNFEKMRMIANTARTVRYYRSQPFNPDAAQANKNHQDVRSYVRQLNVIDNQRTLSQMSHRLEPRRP
UniProt Q6NUM9, sequence (Q6NUM9 whole entry, looked up): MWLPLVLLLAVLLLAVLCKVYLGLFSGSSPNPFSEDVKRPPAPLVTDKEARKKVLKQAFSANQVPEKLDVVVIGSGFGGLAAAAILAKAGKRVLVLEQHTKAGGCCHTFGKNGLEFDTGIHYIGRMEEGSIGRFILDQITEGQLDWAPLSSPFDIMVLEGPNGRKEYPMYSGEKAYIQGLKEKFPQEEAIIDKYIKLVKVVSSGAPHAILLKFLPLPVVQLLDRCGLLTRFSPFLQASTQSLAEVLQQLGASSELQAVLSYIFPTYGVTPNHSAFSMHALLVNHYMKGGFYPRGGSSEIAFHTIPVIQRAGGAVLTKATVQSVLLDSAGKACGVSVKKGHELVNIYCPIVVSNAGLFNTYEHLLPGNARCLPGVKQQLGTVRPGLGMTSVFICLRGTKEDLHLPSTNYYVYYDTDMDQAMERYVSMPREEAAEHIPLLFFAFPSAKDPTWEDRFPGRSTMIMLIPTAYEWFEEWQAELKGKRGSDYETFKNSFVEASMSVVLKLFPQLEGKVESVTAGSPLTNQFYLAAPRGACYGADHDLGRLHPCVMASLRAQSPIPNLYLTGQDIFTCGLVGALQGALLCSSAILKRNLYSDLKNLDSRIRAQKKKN
UniProt Q15404, sequence (Q15404 whole entry, looked up): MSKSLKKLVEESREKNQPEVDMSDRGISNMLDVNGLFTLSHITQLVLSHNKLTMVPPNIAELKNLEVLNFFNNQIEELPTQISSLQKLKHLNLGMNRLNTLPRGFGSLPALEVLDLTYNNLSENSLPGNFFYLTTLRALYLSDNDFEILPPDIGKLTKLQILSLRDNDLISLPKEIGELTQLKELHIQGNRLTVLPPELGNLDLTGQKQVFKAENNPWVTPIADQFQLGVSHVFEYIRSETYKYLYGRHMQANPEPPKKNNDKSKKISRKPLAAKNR
UniProt P51812, sequence (P51812 whole entry, looked up): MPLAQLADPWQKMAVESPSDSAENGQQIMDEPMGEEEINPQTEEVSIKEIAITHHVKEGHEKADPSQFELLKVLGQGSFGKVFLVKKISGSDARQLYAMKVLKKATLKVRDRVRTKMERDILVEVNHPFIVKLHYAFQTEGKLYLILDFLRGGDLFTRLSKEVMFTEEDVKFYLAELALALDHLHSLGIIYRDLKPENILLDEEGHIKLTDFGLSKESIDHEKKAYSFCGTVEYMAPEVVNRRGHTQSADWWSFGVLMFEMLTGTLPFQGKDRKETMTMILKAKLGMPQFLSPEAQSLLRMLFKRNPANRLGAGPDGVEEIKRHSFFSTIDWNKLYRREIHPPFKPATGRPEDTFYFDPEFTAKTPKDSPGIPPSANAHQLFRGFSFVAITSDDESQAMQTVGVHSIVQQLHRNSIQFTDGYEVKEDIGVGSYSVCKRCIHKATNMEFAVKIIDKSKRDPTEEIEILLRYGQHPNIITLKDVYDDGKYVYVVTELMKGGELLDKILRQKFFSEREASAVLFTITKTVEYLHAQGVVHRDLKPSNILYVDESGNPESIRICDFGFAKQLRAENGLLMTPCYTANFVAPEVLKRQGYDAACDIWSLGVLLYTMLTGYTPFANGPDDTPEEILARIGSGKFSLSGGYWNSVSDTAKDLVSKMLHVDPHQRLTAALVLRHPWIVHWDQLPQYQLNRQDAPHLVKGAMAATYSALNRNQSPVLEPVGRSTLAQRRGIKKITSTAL
UniProt Q5HYI8, sequence (Q5HYI8 whole entry, looked up): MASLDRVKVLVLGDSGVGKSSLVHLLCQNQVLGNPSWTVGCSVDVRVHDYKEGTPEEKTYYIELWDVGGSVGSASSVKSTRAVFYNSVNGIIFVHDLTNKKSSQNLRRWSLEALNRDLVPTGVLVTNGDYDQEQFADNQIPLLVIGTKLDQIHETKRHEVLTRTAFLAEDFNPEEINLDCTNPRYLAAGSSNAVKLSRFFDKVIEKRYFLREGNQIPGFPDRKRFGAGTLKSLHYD
UniProt Q16576, sequence (Q16576 whole entry, looked up): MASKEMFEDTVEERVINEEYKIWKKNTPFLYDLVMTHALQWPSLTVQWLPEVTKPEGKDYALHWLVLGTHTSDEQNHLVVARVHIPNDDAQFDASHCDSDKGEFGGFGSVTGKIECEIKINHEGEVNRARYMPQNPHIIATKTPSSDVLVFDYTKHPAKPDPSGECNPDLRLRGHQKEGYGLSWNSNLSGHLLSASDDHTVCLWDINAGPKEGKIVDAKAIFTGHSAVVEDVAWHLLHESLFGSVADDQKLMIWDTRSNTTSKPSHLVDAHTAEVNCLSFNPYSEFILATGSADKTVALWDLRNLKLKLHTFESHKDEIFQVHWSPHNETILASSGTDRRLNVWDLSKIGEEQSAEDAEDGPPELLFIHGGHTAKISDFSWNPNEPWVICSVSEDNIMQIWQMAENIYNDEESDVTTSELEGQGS
UniProt P47736, sequence (P47736 whole entry, looked up): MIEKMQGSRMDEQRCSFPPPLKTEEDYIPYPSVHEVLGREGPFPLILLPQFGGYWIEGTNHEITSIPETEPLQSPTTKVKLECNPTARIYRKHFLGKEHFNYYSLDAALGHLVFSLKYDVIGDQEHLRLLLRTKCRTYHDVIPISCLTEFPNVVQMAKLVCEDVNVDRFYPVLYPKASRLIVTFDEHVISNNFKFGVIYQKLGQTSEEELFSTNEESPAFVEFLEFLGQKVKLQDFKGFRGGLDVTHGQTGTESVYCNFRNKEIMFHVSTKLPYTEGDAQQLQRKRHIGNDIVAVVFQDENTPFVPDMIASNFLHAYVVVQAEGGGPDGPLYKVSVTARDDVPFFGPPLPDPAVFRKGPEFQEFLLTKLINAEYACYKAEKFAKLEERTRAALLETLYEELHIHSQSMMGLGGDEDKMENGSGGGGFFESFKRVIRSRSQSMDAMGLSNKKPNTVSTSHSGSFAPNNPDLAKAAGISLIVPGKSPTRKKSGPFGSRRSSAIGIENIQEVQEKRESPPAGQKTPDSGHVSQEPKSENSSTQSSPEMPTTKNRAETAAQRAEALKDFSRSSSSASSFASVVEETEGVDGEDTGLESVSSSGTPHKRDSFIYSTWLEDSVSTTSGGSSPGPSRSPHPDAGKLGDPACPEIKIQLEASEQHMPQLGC
UniProt Q9H1K0, sequence (Q9H1K0 whole entry, looked up): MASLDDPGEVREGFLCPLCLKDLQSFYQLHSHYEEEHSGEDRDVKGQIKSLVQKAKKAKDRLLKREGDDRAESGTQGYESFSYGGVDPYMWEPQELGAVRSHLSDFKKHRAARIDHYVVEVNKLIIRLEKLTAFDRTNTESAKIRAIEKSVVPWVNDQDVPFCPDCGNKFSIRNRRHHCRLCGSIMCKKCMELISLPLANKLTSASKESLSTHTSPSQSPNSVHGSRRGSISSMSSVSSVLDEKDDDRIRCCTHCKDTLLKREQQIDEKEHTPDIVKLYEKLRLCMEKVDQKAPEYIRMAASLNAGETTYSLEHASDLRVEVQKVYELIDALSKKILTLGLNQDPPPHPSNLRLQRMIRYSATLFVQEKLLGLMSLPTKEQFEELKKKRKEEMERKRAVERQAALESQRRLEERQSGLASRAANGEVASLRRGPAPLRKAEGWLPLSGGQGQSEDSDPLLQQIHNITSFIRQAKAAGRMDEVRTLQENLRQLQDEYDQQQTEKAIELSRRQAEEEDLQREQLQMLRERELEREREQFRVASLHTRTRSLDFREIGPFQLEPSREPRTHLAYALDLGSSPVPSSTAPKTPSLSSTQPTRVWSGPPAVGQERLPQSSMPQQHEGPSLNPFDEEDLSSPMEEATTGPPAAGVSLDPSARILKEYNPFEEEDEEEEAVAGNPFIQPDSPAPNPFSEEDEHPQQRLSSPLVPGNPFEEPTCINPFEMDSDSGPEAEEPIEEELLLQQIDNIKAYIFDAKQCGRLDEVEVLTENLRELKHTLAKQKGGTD

Row | Target | log2 fold change (ibrutinib) | log2 fold change [1] | log2 fold change (ralimetinib) | log2 fold change [2] | log2 fold change [3] | log2 fold change [4] | log2 fold change [5] | log2 fold change [6] | log2 fold change [7] | log2 fold change [8] | log2 fold change (vemurafenib) | log2 fold change [9] | log2 fold change (barasertib) | log2 fold change [10] | log2 fold change (volasertib) | log2 fold change [11] | log2 fold change [12] | log2 fold change [13] | log2 fold change (saracatinib) | log2 fold change (sotrastaurin)
1 | RAP1GAP isoform 4 (UniProt P47736) | -0.024 | 0.018 | 0.068 | -0.037 | 0.051 | 0.003 | -0.008 | 0.056 | -0.009 | -0.012 | 0.009 | 0.055 | 0.008 | 0.044 | -0.075 | 0.003 | -0.038 | 0.02 | 0.06 | 0.029
2 | RABL3 (UniProt Q5HYI8) | 0.017 | 0.014 | 0.153 | -0.05 | -0.047 | 0.021 | -0.043 | 0.003 | -0.141 | 0.014 | 0.043 | 0.024 | 0.033 | -0.072 | -0.045 | 0.632 | -0.045 | -0.032 | 0.018 | 0.069
3 | RBBP7 isoform 2 (UniProt Q16576) | 0.016 | 0.043 | 0.062 | 0.042 | -0.028 | -0.029 | 0.011 | -0.002 | -0.001 | 0.034 | -0.064 | -0.007 | -0.042 | -0.057 | 0.022 | 0.047 | -0.274 (active) | 0.088 | 0.001 | 0.032
4 | RBMX (UniProt P38159) | -0.034 | -0.132 | 0.004 | 0.032 | -0.029 | -0.017 | 0.035 | -0.016 | -0.016 | -0.006 | -0.058 | 0.013 | -0.026 | -0.012 | -0.02 | 0.067 | -0.007 | 0.009 | -0.031 | -0.014
5 | RNF17 (UniProt Q9BXT8) | -0.098 | 0.035 | -0.044 | -0.254 | -0.023 | – | 0.077 | -0.196 | -0.044 | -0.068 | – | 0.022 | 0.133 | 0.099 | 0.066 | -0.035 | 0.113 | -0.421 | 0.257 | 0.046
6 | RBSN (UniProt Q9H1K0) | 0.018 | 0.043 | -0.014 | -0.007 | 0.043 | 0.025 | -0.032 | 0.044 | 0.003 | 0.035 | 0.051 | 0.01 | 0.023 | 0.035 | -0.087 | 0.006 | -0.075 | 0.038 | 0.023 | -0.019
7 | RETSAT (UniProt Q6NUM9) | -0.091 | 0.073 | -0.057 | -0.134 | 0.07 | – | -0.113 | 0.226 | -0.015 | -0.24 | 0.115 | 0.039 | 0.076 | 0 | -0.087 | -0.297 | -0.318 | 0.116 | 0.108 | -0.119
8 | RSU1 (UniProt Q15404) | 0 | 0.005 | -0.005 | -0.02 | 0.005 | 0.019 | -0.022 | -0.017 | -0.027 | -0.012 | -0.006 | 0.005 | -0.067 | 0.026 | 0.022 | 0.004 | 0.405 (active) | -0.143 | -0.032 | -0.019
9 | RAPGEF4 (UniProt Q8WZA2) | -0.026 | -0.129 | -0.001 | -0.328 | 0.044 | – | 0.046 | 0.442 | -0.004 | -0.166 | 0.157 | 0.077 | 0.022 | 0.174 | 0.049 | -0.259 | -0.887 (active) | 0.391 | 0.037 | 0.001
10 | REL isoform 2 (UniProt Q04864) | 0.032 | 0.015 | 0.06 | -0.003 | 0.005 | -0.018 | 0.038 | 0.022 | -0.023 | 0.049 | -0.035 | 0.017 | 0.033 | 0.049 | -0.032 | 0.025 | 0.02 | -0.174 | -0.002 | -0.022
11 | RYR1 (UniProt P21817) | 0.091 | 0.008 | -0.028 | -0.012 | -0.088 | – | -0.014 | 0.195 | -0.032 | 0.013 | – | -0.038 | 0.041 | 0.07 | -0.049 | -0.053 | 0.045 | 0.03 | 0.057 | 0.091
12 | RPS6KA3 (UniProt P51812) | -0.04 | 0.56 (active) | -0.004 | -0.032 | -0.11 | -0.043 | -0.02 | -0.061 | 0.006 | -0.039 | 0.031 | 0.005 | -0.003 | – | -0.026 | 0.133 | -0.014 | 0.093 | 0.078 | 0.037
